33 compounds from PubChem BioAssay (NCATS) can be followed below.

Test [1] can be described thus: A High-Content qHTS Against Drug Library for the Identification of Small Molecules that Inhibit DYT1 Early Onset Primary Dystonia-Associated Cell Pathology (AID 1645839; calls by dose curve; note: series mostly up to about 46 µM). Put shortly:
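High-content imaging quantified EGFP-TorsinA mislocalization in HEK293-derived cells inducibly expressing DYT1 mutant torsinA, after 48 h exposure to compound given together with tetracycline induction. Cell count served as a toxicity channel alongside %pathology.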
(qHTS replaces the single test concentration by a dilution series.)

In test [2] the target is Cytochrome P450 2D6 (Homo sapiens) (UniProt P10635). Nature of the test: Cytochrome P450 family 2 subfamily D member 6 (CYP2D6) small molecule antagonists: luciferase biochemical (cell-free) qHTS assay (AID 1645840; active = well fitted curve in the direction sought with a large enough effect in the repeat runs; an effect the other way counts as inactive or inconclusive; note: nearly all actives have a fitted effect of over 55% in size; note: potency is the fitted concentration of half-maximal effect). Put shortly: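 P450-Glo CYP2D6 system: proluciferin substrate converted by enzyme to luciferin, read by luminescence proportional to activity. Enzyme-substrate mix with compound 10 min at room temperature, then NADPH regeneration 1 h before detection reagent.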
Chain of Cytochrome P450 2D6 (Homo sapiens) (P10635 whole entry, looked up): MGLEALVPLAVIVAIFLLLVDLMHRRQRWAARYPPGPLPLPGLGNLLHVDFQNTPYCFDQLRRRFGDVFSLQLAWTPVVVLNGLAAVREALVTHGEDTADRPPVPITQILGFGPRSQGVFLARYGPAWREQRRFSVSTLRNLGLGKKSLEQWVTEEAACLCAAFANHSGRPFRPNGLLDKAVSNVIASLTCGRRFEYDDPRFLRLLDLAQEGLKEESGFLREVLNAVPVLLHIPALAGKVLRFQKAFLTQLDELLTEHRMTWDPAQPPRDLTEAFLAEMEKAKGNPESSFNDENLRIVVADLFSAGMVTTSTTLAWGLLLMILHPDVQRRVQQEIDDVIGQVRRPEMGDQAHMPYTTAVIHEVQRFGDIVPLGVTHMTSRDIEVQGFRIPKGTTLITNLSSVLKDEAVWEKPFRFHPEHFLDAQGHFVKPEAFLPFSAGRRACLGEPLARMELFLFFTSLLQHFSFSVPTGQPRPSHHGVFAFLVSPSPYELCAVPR

Test [3] addresses Cytochrome P450 2C9 (Homo sapiens) (UniProt P11712). Nature of the test: Cytochrome P450 family 2 subfamily C member 9 (CYP2C9) small molecule antagonists: luciferase biochemical (cell-free) qHTS assay (AID 1645842; active = well fitted curve in the direction sought with a large enough effect in the repeat runs; an effect the other way counts as inactive or inconclusive; note: nearly all actives have a fitted effect of over 55% in size; note: potency is the fitted concentration of half-maximal effect). A digest of the protocol: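 P450-Glo CYP2C9 system: proluciferin substrate with enzyme in mix containing 0.4% BSA, 10 min at room temperature, then NADPH regeneration solution added and incubated 1 h at 37C. Detection reagent stopped reaction; luminescence read after 20 min as RLU.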

Test [4] in a line: Primary qHTS for inhibitors of nuclear receptor binding SET domain protein 2 (NSD2) in an isogenic RCH-ACV NSD2 p.E1099K mutant (9B) (AID 1645876). Note: nearly all actives have a fitted effect of over 70% in size. Note: potency is the fitted concentration of half-maximal effect.
Test [5] can be described thus: Primary qHTS for inhibitors of nuclear receptor binding SET domain protein 2 (NSD2) in an RCH-ACV wild type WT cells (2C) (AID 1645877). Note: nearly all actives have a fitted effect of over 70% in size. Note: potency is the fitted concentration of half-maximal effect.
Test [6] in a line: Primary qHTS for small molecule stabilizers of the endoplasmic reticulum resident proteome: Secreted ER Calcium Modulated Protein (SERCaMP) assay (AID 1508630). A digest of the protocol: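 The SH-SY5Y reporter protocol was run at 3 concentrations up to 38.3 uM (primary) or 11 concentrations (follow-up): 16 h compound, 100 nM thapsigargin for 4 h, then extracellular luciferase luminescence.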

For the next test, the target named is Papain (Carica papaya) (UniProt P00784). Nature of the test: Primary qHTS assay for inhibitors of the protease papain (AID 1645873).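 Note: papain turnover of Z-FR-AMC read as the AMC fluorescence gain over 10 min.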 Note: potency is the fitted concentration of half-maximal effect.
Chain of Papain (Carica papaya) (P00784 whole entry, looked up): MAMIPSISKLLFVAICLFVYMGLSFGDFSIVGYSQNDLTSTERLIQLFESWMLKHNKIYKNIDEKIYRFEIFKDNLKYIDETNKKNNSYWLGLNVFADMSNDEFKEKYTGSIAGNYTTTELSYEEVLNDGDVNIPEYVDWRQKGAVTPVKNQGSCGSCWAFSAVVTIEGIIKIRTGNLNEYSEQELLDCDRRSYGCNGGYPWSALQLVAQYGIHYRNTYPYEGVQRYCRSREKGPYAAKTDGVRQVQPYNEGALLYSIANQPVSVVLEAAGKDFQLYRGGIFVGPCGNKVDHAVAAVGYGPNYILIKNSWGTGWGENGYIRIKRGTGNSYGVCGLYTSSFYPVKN
In test [7] the target is N-terminal Xaa-Pro-Lys N-methyltransferase 1 (Homo sapiens) (UniProt Q9BV86). In words: Confirmatory qHTS for Inhibitors of N-terminal methyltransferase 1 (NTMT1): MTaseGlo Assay (AID 1645874).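 Note: luminescence from SAH made as NTMT1 methylates SPKRIA peptide using SAM; series mostly up to about 100 µM; nearly all actives have a fitted effect of over 65% in size.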 A digest of the protocol:
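Enzyme mix (125 nM NTMT1, 100 uM SAM) + compound, 15 min RT; + 1 uM SPKRIA, 30 min RT, dark; MTase-Glo reagent 30 min, detection solution 30 min; luminescence. % inhibition vs no-enzyme/DMSO controls, 4-parameter Hill fit.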

Several values for one entry are separate records, joined by “and”; a condition that tells them apart may be missing. Equal entries are not always repeated. Inconclusive results are not listed. Activity calls are given as the source filed them. Unless noted, calls come from the whole dose curve; as a rule, active = well fitted curve in the direction sought with a large enough effect; inconclusive = small, poorly fitted or top-dose-only effect, or another doubt; inactive = no such curve, though single readings can be large; an effect the other way counts as inactive or inconclusive.

Chain of Cytochrome P450 2C9 (Homo sapiens) (P11712 whole entry, looked up): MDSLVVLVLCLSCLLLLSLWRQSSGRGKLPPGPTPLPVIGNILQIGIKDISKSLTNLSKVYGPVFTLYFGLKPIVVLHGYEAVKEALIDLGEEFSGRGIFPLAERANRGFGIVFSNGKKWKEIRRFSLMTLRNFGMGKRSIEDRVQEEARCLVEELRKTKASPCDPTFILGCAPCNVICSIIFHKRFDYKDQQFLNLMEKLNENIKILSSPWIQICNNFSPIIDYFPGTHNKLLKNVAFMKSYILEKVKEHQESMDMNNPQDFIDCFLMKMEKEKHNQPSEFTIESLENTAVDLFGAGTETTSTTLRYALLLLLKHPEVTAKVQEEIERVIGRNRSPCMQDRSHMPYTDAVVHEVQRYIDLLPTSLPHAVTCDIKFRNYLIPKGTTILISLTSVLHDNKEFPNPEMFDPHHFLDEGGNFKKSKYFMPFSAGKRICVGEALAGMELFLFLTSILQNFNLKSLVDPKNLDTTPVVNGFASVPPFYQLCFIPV
Chain of N-terminal Xaa-Pro-Lys N-methyltransferase 1 (Homo sapiens) (Q9BV86 whole entry, looked up): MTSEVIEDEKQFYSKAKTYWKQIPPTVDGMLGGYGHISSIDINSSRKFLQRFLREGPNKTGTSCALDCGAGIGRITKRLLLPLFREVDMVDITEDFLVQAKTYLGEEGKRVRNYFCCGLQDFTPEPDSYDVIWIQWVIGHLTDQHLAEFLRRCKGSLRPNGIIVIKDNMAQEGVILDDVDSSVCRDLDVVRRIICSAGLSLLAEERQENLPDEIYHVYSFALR

Take `Nc1nc(N)nc(-c2cc(Cl)ccc2Cl)n1`: the Potency result in test [1], in test [2], in test [3], in test [4] and in test [5] was “inactive” in each case.
Regarding `CCN(CC)CCn1c(=O)c(Cc2ccc(OC)cc2)nc2ccccc21`, the Potency result (in test [6]; in test [3]; with Papain (Carica papaya); in test [4]; in test [5]) was “inactive” each time. Besides, in test [2], the Potency was 7.56 µM (active).
Turning to `Nc1nc(=S)c2[nH]cnc2[nH]1`, the Potency entry in test [6], in test [2] and in test [7] was “inactive” each time. The Potency in test [3] was 15.5 µM (active); in test [4], 750 nM (active) and 833 nM (active); in test [5] it was 1.06 µM (active) and 742 nM (active).
Consider `CCN1CCCC1CNC(=O)c1cc(S(N)(=O)=O)ccc1OC` (stereo not drawn), for which the Potency entry (in test [6]; with Papain (Carica papaya)) was “inactive” in each case.
In the case of `O=C(O)c1cc(=O)[nH]c(=O)[nH]1`, the Potency result in test [1], in test [2], in test [3], in test [4] and in test [5] was “inactive” in each case.
As for `CCN(CC)CC#CCOC(=O)C(O)(c1ccccc1)C1CCCCC1` (stereo not drawn), the Potency entry (in test [6]; with Papain (Carica papaya)) was “inactive” in each case. For the same compound, the Potency is 3.01 µM (active) in test [2] and 7.56 µM (active) in test [3].
In the case of `CN(C)c1ccc(C(=C2C=CC(=[N+](C)C)C=C2)c2ccc(N(C)C)cc2)cc1`, the Potency result in test [6] is “inactive”. The Potency is 3.09 µM (active) in test [2]; 33.5 nM (active) and 296 nM (active) in test [4]; 42.2 nM (active) and 263 nM (active) in test [5].
As to `CC1CC2C3CCC4=CC(=O)C=C[C@]4(C)[C@@]3(F)[C@@H](O)C[C@]2(C)[C@@]1(O)C(=O)CO` (stereo partly drawn), the Potency entry (in test [6]; with Papain (Carica papaya)) was “inactive” in each case.
Turning to `CC(=O)[C@H]1CC[C@H]2[C@@H]3CCC4=CC(=O)CC[C@]4(C)[C@H]3CC[C@]12C`, the Potency result (in test [6]; in the test with Papain (Carica papaya)) was “inactive” throughout.
As to `CO[C@@]12[C@H](COC(N)=O)C3=C(C(=O)C(C)=C(N)C3=O)N1C[C@@H]1N[C@@H]12`, the Potency entry in test [6], in test [3], in test [4] and in test [5] was “inactive” throughout. Besides, the Potency in test [2] was 12.3 µM (active).
In the case of `COc1ccc(-c2ccc3cc(C(=O)O)ccc3c2)cc1C12CC3CC(CC(C3)C1)C2`, the Potency result in test [6], in test [2], in test [3], in test [4] and in test [5] was “inactive” in each case.
Regarding `CN1CCCC(n2nc(Cc3ccc(Cl)cc3)c3ccccc3c2=O)CC1` (stereo not drawn), the Potency result in test [6] and in test [3] was “inactive” throughout. The Potency in test [2] is 0.617 µM (active).
With `O[C@@H](CNC[C@H](O)[C@H]1CCc2cc(F)ccc2O1)[C@@H]1CCc2cc(F)ccc2O1`, the Potency result in test [6] and in test [3] was “inactive” throughout. In addition, the Potency in test [2] was 0.0389 µM (active); in test [4], 11.9 µM (active); in test [5] it was 11.9 µM (active).
As for `NCCCC(O)(P(=O)(O)O)P(=O)(O)O`, in test [1], the Potency result was “inactive”.
On to `Cc1ccc(S(=O)(=O)N[C@@H](Cc2ccccc2)C(=O)CCl)cc1`, for which the Potency result (in test [6]; with Papain (Carica papaya)) was “inactive” each time. Besides, the Potency in test [4] was 13.2 µM (active).
Turning to `OCc1ccc(-c2nn(Cc3ccccc3)c3ccccc23)o1`, the Potency entry in test [6] is “inactive”. Also, the Potency with Papain (Carica papaya) is 25.1 µM (active); in test [4] it was 3.72 µM (active).
For `NC1(c2ccc(-c3nc4ccn5c(=O)[nH]nc5c4cc3-c3ccccc3)cc2)CCC1`, the Potency entry in test [6] and in test [3] was “inactive” in each case. In addition, the Potency in test [4] was 21.1 nM (active) and 64.9 nM (active) and 166 nM (active).
On to `O=C(O)C1CCCN(CCC=C(c2ccccc2)c2ccccc2)C1` (stereo not drawn), for which the Potency entry (in test [6]; with Papain (Carica papaya); in test [4]; in test [5]) was “inactive” throughout.
For the compound `CC(=O)Oc1ccccc1C(=O)Nc1ncc([N+](=O)[O-])s1`, the Potency entry in test [6], in test [4] and in test [5] was “inactive” in each case. In addition, the Potency in test [2] is 8.71 µM (active); in test [3], 2.75 µM (active).
In the case of `O=C(O)c1cn(C2CC2)c2cc(N3CCNCC3)c(F)cc2c1=O`, the Potency result in test [1] was “inactive”.
On to `COC(=O)Nc1nc2ccc(C(=O)c3ccccc3)cc2[nH]1`, for which the Potency entry in test [6], in test [2] and in test [3] was “inactive” in each case. Moreover, the Potency was 211 nM (active) and 417 nM (active) in test [4]; 106 nM (active) and 372 nM (active) in test [5].
On to `CCc1c2c(nc3ccc(OC(=O)N4CCC(N5CCCCC5)CC4)cc13)-c1cc3c(c(=O)n1C2)COC(=O)[C@]3(O)CC`, for which the Potency entry in test [6], in test [2] and in test [3] was “inactive” each time. Further, the Potency is 750 nM (active) and 235 nM (active) in test [4]; 596 nM (active) and 118 nM (active) in test [5].
Take `CCOC(=O)c1ccc(OC(=O)CCCCCN=C(N)N)cc1`: the Potency entry in test [1], in test [3] and in test [4] was “inactive” throughout. Moreover, the Potency is 0.0977 µM (active) in test [2] and 23.5 µM (active) in test [5].
`CC(=O)CC(c1ccccc1)c1c(O)c2ccccc2oc1=O` (stereo not drawn): the Potency result in test [1], in test [2] and in test [4] was “inactive” throughout.
Take `Nc1nc(F)nc2c1ncn2[C@@H]1O[C@H](CO)[C@@H](O)[C@@H]1O`: the Potency entry in test [1], in test [2] and in test [3] was “inactive” in each case. Also, the Potency is 2.09 µM (active) and 94.4 nM (active) and 1.29 µM (active) in test [4]; 2.63 µM (active) and 84.1 nM (active) and 1.29 µM (active) in test [5].
In the case of `CCCc1cc(C(N)=S)ccn1`, the Potency result in test [1], in test [2], in test [3], in test [4] and in test [5] was “inactive” in each case.
As to `CC[C@H](NC(C)C)[C@H](O)c1ccc(O)c2[nH]c(=O)ccc12`, the Potency result in test [1], in test [3] and in test [4] was “inactive” in each case.
For the compound `CCc1cc(C(N)=S)ccn1`, the Potency result in test [1], in test [7], in test [4] and in test [5] was “inactive” each time.
Regarding `OC(Cn1cncn1)(Cn1cncn1)c1ccc(F)cc1F`, the Potency result in test [1] and in test [4] was “inactive” in each case.
As for `CCCc1nc(C)c2c(=O)[nH]c(-c3cc(S(=O)(=O)N4CCN(CC)CC4)ccc3OCC)nn12`, the Potency result in test [1], in test [2], in test [4] and in test [5] was “inactive” each time.
With `NC(=O)c1cccnc1`, the Potency entry in test [1], in test [2], in test [3], in test [4] and in test [5] was “inactive” each time.
With `CCOC(=O)[C@H](CCc1ccccc1)N[C@H]1CCc2ccccc2N(CC(=O)O)C1=O`, the Potency in test [3] was 4.9 µM (active). Besides, the Potency result in test [4] and in test [5] was “inactive” in each case.
For `CC(C)(C)C(=O)OCOP(=O)(COCCn1cnc2c(N)ncnc21)OCOC(=O)C(C)(C)C`, the Potency entry in test [1], in test [2] and in test [3] was “inactive” throughout. The Potency is 7.5 µM (active) and 7.42 µM (active) in test [4]; 6.68 µM (active) and 7.42 µM (active) in test [5].
